# Compound activity (PubChem)
# Pol kappa inh: blocks human DNA polymerase kappa activity; purified Pol kappa, fluorescent DNA synthesis assay, 10 min; Potency, µM (series often up to 107 µM), usual class: inhibitors; actives 0.53% (n = 400,000)
#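 First, compounds were pin-transferred onto 10 nM Pol kappa. After 15 min at room temperature, substrate was added to 50 nM final. Fluorescence was then measured kinetically at 0 and 10 min.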
# POLH inh: inhibitors of human DNA polymerase eta. Q9Y253. recombinant Pol eta, fluorescent DNA replication assay. Potency, µM (doses to about 114 µM), usual class: inhibitors. actives 1.2% (n = 390,000). AID 588591
#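 Pol eta (10 nM) was preincubated with compounds for 15 min at room temperature, after which fluorescent replication substrate (50 nM final) was added to start the reaction. Fluorescence was read kinetically at 0 and 10 min.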
# FEN1 inh: blocks human flap endonuclease 1 | Recombinant FEN1 flap cleavage, fluorescence, 15 min | P39748 | Potency, µM (series often up to 114 µM), hits mostly inhibitors | actives 0.35% (n = 390,000) | AID 588795; note: nearly all actives have a fitted effect of over 65% in size
#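 Quantitative HTS format: each compound was titrated, incubated with 10 nM nuclease for 15 min at room temperature, then challenged with flap substrate at 50 nM final. Signal change over 15 min gave concentration–effect curves.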
# TDP1 block: TDP1 (human) enzyme inhibition | Q9NUW8 | recombinant TDP1, AlphaScreen DNA substrate cleavage | Potency, µM (series often up to 130 µM), usual class: inhibitors | actives 0.28% (n = 350,000) | AID 485290; note: nearly all actives have a fitted effect of over 40% in size
#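 Enzyme-compound mixtures sat 15 min at room temperature, followed by a 5 min reaction with 15 nM final substrate and 10 min with AlphaScreen beads. Recombinant human Tdp1 was used at 1 nM final.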
# Pol iota inh: blocks human DNA polymerase iota activity | Q9UNA4 | Pol iota fluorescent replication assay, 10 min | Potency, µM (doses to about 115 µM), usual class: inhibitors | actives 1% (n = 390,000) | AID 588590
# Target sequence (Q9UNA4 whole entry, looked up): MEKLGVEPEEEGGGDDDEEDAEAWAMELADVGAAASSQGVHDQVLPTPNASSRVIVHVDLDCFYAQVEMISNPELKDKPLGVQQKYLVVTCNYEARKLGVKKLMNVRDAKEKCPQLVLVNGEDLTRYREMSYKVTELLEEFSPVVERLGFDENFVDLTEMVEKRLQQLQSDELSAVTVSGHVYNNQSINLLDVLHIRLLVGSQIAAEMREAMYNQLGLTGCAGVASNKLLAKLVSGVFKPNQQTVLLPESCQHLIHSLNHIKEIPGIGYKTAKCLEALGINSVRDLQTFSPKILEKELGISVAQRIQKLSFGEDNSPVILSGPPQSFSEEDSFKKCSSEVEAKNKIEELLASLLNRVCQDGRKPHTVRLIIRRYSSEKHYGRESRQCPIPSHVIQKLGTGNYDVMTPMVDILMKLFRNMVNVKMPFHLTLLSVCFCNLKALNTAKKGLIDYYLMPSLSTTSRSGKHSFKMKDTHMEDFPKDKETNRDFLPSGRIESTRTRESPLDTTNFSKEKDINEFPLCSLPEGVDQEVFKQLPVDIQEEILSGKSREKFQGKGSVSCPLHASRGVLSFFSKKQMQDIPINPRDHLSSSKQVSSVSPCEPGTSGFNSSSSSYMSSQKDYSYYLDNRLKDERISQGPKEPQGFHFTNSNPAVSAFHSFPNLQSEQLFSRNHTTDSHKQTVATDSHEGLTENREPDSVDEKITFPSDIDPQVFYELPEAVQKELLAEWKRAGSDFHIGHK
#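 Fluorescent replication assay read twice, at 0 min and 10 min after adding 50 nM (final) substrate. Enzyme (10 nM) and compounds were first incubated 15 min at room temperature; enzyme-free buffer wells were negative controls.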
# POLB inh: inhibitors of human DNA polymerase beta | P06746 | Pol beta primer extension/strand displacement, fluorescence kinetic | Potency, µM (highest dose often 114 µM), most hits filed as inhibitors | actives 1.3% (n = 340,000) | AID 485314
#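 Reaction started by 50 nM substrate onto compound-treated Pol beta (10 nM, 15 min preincubation, room temperature); plates read at 0 min and 10 min. Normalized concentration-effect data fitted by four-parameter Hill equation.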
# Numbers stand for hits; – = inactive; ? = inconclusive; · = no result shown; ! = not active in a repeat; [ ] = dose if it differs, or a comment. Compounds with a hit are over-represented: about 2.4% of the library has one in this group of screens. Calls come from the whole dose curve; as a rule, active = well fitted curve in the direction sought with a large enough effect; inconclusive = small, poorly fitted or top-dose-only effect, or another doubt; inactive = no such curve, though single readings can be large; an effect the other way counts as inactive or inconclusive.
SMILES,Pol kappa inh,POLH inh,FEN1 inh,TDP1 block,Pol iota inh,POLB inh
COc1cc(/C=C(\C#N)C(=O)N2CCOCC2)ccc1OCc1ccccc1,–,–,–,–,–,–
CCOC(=O)C1=C(c2ccccc2)N=c2s/c(=C\c3ccc(O)cc3)c(=O)n2C1c1cccs1 (stereo not given),–,–,?,–,44.7µM,?
O=C(CSc1nnnn1C1CC1)N1CCN(c2ccc(O)cc2)CC1,?,?,–,·,45µM,·
COc1ccc(C)cc1NC(C)C(=O)c1c[nH]c2ccccc12 (stereo not given),–,·,–,·,–,·
O=C(COc1ccccc1)Nc1sc2c(c1C(=O)Nc1ccccc1Cl)CCCCC2,–,–,–,–[12.3 µM],–,–
CCCN1CNc2c(c(=O)[nH]c(=S)n2CCc2cc(Cl)cc(Cl)c2)C1,–,·,–,–,–,·
c1ccc(CCNc2ccnc3cc4ccccc4cc23)cc1,–,–,50µM,–,–,22µM
CN(c1ccccc1)S(=O)(=O)c1nnc(NC(=O)COc2ccccc2)s1,–,?,–,–,79.4µM,?
CC1CCN(c2c(NCc3ccc(C(=O)NCCc4ccc(Cl)cc4)cc3)c(=O)c2=O)CC1,–,–,–,–,?,31.6µM
COc1cc(/C=N/NC(=O)c2cc3ccccc3cc2O)ccc1OCCN1CCCCC1,–,–,?,–,?,79.4µM
Cn1cccc1-c1cc(C(=O)N/N=C/c2cc(Br)ccc2O)[nH]n1,–,?,–,79µM,–,?
Cc1ccc(C)c(NC(=O)c2nc(S(=O)(=O)Cc3ccc(F)cc3)ncc2Cl)c1,–,89µM,–,–,?,32µM
CCn1c2ccccc2c2cc(/C=C3/C=Cc4ccccc43)ccc21,–,·,–,·,–,·
Nc1ccc(C(=O)O)c(O)c1 (tested in a mixture with another compound),–,·,·,–,·,·
N#C/C(=C\c1c(Oc2ccc(Br)cc2)nc2ccccn2c1=O)c1nc2ccccc2s1,79.4µM,–,?,–,12.6µM,–
CCOc1ccc(S(=O)(=O)Nc2cc3c(C(=O)OC)c(COC)oc3c3ccccc23)cc1,–,–,–,·,–,?
O=S(=O)(/N=S1\CC=CCN1S(=O)(=O)c1ccccc1)c1ccccc1 (stereo not given),–,–,?,·,28µM,·
O=C[C@@H]1CCCN1C(=O)[C@@H]1CCCN1C(=O)OCc1ccccc1,–[19.4 µM],·,·,–,·,·
C[n+]1ccc(/C=C/c2cc[n+](C)c3ccccc23)c2ccccc21,?,·,10µM,·,?,·
Cc1noc(-c2ccc(N3CCCCC3C)c([N+](=O)[O-])c2)n1 (stereo not given),–,–,–,–,–,39.8µM
COc1ccc(CN(Cc2ccco2)C(=O)COc2ccc(Cl)cc2C)cc1,–,–,–,–,–,–
O=C(Cc1cc(=O)[nH][nH]1)N/N=C/C=C/c1ccccc1,–,14.1µM,?,–,?,–
CCN(CCCNC(=O)c1cc(Nc2ccc(OC)cc2OC)nc2ccccc12)c1cccc(C)c1,–,–,–,–,–,–
O=C(O)CCC(=O)N1N=C(c2ccco2)CC1c1cccs1 (stereo not given),–,–,–,–,–,?
Cc1ccc(CNC(=O)CSc2nc(=O)n3ccccc3n2)cc1,–,–,–,–,–,·
SMILES,Pol kappa inh,POLH inh,FEN1 inh,TDP1 block,Pol iota inh,POLB inh
C=CC[C@@H]1C=C[C@@H](O/N=C\c2ccc(C(=O)N3[C@H](c4ccc(C)cc4)[C@@H](C)CC[C@H]3C(=O)OC)cc2)[C@@H](CO)O1,·,·,·,–[21 µM],·,·
CC(=O)Nc1ccccc1C,–,–,–,–,?,·
CC(C)(C)OC(=O)Cc1nnc(C(C(=O)OCc2ccccc2)c2ccccc2)o1 (stereo not given),·,·,·,–,·,·
CC1=C(/C=C/C(C)=C/C=C/C(C)=C\CO)C(C)(C)CCC1,–[19.4 µM],·,·,–,·,·
CS(=O)(=O)N1CCC2(CCCN(Cc3ccc(C#N)cc3)C2)CC1,–,·,·,·,·,·
O=C(CSc1nccn1Cc1ccc(Cl)cc1)Nc1ccc2c(c1)OCO2,–,–,–,–,–,–
O=C1CCCC2=C1C1(CCOCC1)N=C(Nc1nc3ccccc3o1)N2,·,·,·,–,·,·
CCN(c1ccccc1)S(=O)(=O)c1cc(C(=O)NCc2ccco2)ccc1C,–,79µM,–,–,?,·
Cc1c(Cl)cccc1NC(=O)c1cc(-c2cccc(Cl)c2)on1,–,–,–,–,?,–
Cc1cc(C(=O)OCC(=O)NC2CCS(=O)(=O)C2)c2ccccc2n1 (stereo not given),–,–,–,–,–,–
O=C1/C(=C/c2ccc(Br)cc2)Oc2cc(O)ccc21,–,–,–,·,–,14.1µM
COc1cc(/C=N/NC(=O)c2cc(-c3ccccc3)sc2N)cc(OC)c1OC,–,–,?,·,–,–
Cc1ccn2c(=O)nc(SCC(=O)N3CCN(c4ccccc4)CC3)nc2c1,–,20µM,–,–,50µM,·
CCOc1ccc(N=C2NC(=O)S/C2=C\c2ccc(OC)cc2)cc1,–,–,–,–,?,10µM
COc1cc(N(C)C)cc(CN(C)CCc2ccc([N+](=O)[O-])cc2)c1O,3µM,·,·,2.2µM,·,·
O=C1N/C(=C\c2ccc(O)cc2)C(=O)c2ccccc21,–,25µM,–,–,20µM,–
CC(=O)Nc1ccc(S(=O)(=O)NCCC(=O)OCC(=O)N2CCN(C(=O)c3ccco3)CC2)cc1,–,?,–,40µM,45µM,45µM
S=C(NCCCc1cnc[nH]1)NCCCN(CCc1ccc(Cl)cc1)c1ccc(Br)cn1,–,·,–,·,–,·
CC1CCCN(S(=O)(=O)c2cc(C(=O)NCc3ccco3)ccc2Cl)C1 (stereo not given),–,–,–,–,–,·
Cc1ccc(CC(=O)NNC(=O)c2ccncc2)cc1C,–,–,–,–,–,·
Cc1nnc2c3ccccc3nc(Nc3ccccc3C(=O)O)n12,–,79.4µM,?,–,–,–
CC1=NNC(=O)/C1=C\c1cn(-c2ccccc2)nc1-c1ccc(F)cc1,–,–,–,–,25µM,–
O=C(N/N=C/c1ccc(Sc2ccccn2)o1)c1cc2ccccc2cc1O,28µM,18µM,50µM,–,20µM,18µM
CCOC(=O)C1=C(C)N=c2s/c(=C\c3ccc(OCC(=O)O)cc3)c(=O)n2C1c1ccccc1 (stereo not given),–,?,–,·,–,–
CN(C)Cc1c(O)ccc2c(=O)c(-c3ccc(Cl)cc3)coc12,–,–,–,–,–,–
SMILES,Pol kappa inh,POLH inh,FEN1 inh,TDP1 block,Pol iota inh,POLB inh
O=C(O)c1cccc(O)c1O,–,–,–,·,–,·
O=C(O)c1cc(=O)c2c3nc4ccccc4oc-3cc(=O)c2[nH]1,10µM,·,?,·,?,·
COc1cccc(/C=N/NC(=O)c2ccc(N3CCCC3=O)cc2)c1,?,–,–,·,?,25µM
CC(C)(C)n1ncc2c(=O)n(Cc3c(F)ccc(F)c3Cl)cnc21,–,·,–,·,–,·
Fc1cccc(-c2nn[nH]n2)c1,–,–,–,–,–,–
CCOc1ccc(CNCc2c(C(=O)O)n(Cc3ccccc3F)c3cc(OC)ccc23)cc1,–,–,–,–,–,–
